# Data reported in PubChem BioAssay (NCATS).
# Where “and” joins values, the source holds several entries; their conditions need not be identical. Equal entries are not always repeated. Inconclusive results are not listed. A number with no mark means an inactive call. Calls of active or inactive are those of the source. Calls follow the shape of the dose curve; as a rule, active = well fitted curve in the direction sought with a large enough effect; inconclusive = small, poorly fitted or top-dose-only effect, or another doubt; inactive = no such curve, though single readings can be large; an effect the other way counts as inactive or inconclusive.
# Columns and labels:
# [1] = Viability qHTS for spleen associated tyrosine kinase inhibitor (SYKi) naive MV4-11 cells (AID 1963823); also: nearly all actives have a fitted effect of over 40% in size; also: potency is read from the fitted curve at half-maximal effect
# Summary of the method: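 In this viability screen, compounds acted on SYK inhibitor naive MV4-11 cells for three days (72 hr, 37 C). Remaining viable cells were measured by CellTiter-Glo luminescence following a 10 min room-temperature development.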
# [2] = Cellular viability qHTS for adrenocortical cancer (ACC) cell line SW-13 (AID 1963989); details: SW-13 ACC cells viability, CellTiter-Glo, 48 h; activity (max response): stronger effect = lower value; also: nearly all actives have a fitted effect of over 65% in size; also: potency is read from the fitted curve at half-maximal effect;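 as to activity (max response): cells grown in serum-free medium with ITS supplement; % is scaled to controls: 0 for no effect and ±100 for the full control effect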
# Summary of the method: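 48 h treatment, SW-13 in ITS/DMEM serum-free; doses up to 46 uM; readout CellTiter-Glo luminescence; curve fit four-parameter logistic.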
# [3] = Cellular viability qHTS for adrenocortical cancer (ACC) cell line NCI-H295R (AID 1963990); also: nearly all actives have a fitted effect of over 60% in size; also: potency is read from the fitted curve at half-maximal effect
# Summary of the method: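 Compound titrations (up to 46 uM final) are applied to NCI-H295R cultures for 48 h at 37C. Viable cell number is estimated by CellTiter-Glo signal, normalised to DMSO and doxorubicin controls.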
# [4] = Quantitative highthroughput screen to assess conditional lethalithy of NOMO1 cells grown in RPMI1640 with dialyzed fetal bovine serum (RPMI+ds) (AID 1963877); also: nearly all actives have a fitted effect of over 30% in size; also: potency is read from the fitted curve at half-maximal effect;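 as to Viability: series mostly up to about 46 µM; 100% = DMSO control wells and 0% = empty wells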
# Summary of the method: (§1)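 Each medium arm—HPLM with 10% dialyzed FBS, or RPMI1640 with 5 mM glucose and 10% untreated or dialyzed FBS—was screened against an 11-point, 3-fold compound titration for 48 h at 37 °C, with CellTiter-Glo luminescence as endpoint.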
# [5] = Quantitative highthroughput screen to assess conditional lethalithy of P12 Ichikawa cells grown in Human Plasma-Like Medium with dialyzed fetal bovine serum (HPLM+ds) (AID 1963879); details: Potency: viability; also: nearly all actives have a fitted effect of over 35% in size; also: potency is read from the fitted curve at half-maximal effect; as to Viability: series mostly up to about 46 µM
# Summary of the method: as §1
# [6] = Quantitative highthroughput screen to assess conditional lethalithy of SEM cells grown in RPMI1640 with unreated serum (RPMI+s) (AID 1963883);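 also: 100% = DMSO wells and 0% = empty wells without cells; nearly all actives have a fitted effect of over 35% in size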
# Summary of the method: as §1
# [7] = Quantitative highthroughput screen to assess conditional lethalithy of SEM cells grown in Human Plasma-Like Medium with dialyzed fetal bovine serum (HPLM+ds) (AID 1963882); also: nearly all actives have a fitted effect of over 35% in size; also: potency is read from the fitted curve at half-maximal effect; as to Viability: series mostly up to about 46 µM
# Summary of the method: as §1
# [8] = Viability qHTS for spleen associated tyrosine kinase inhibitor (SYKi) drug resistant MV4-11 cells (AID 1963824); also: potency is read from the fitted curve at half-maximal effect; nearly all actives have a fitted effect of over 35% in size
# Summary of the method: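 SYK-inhibitor-resistant MV4-11 AML cells were seeded at 500 per well onto compound and cultured 72 hours (37 °C, 5% CO2). CellTiter-Glo was then added, and after 10 min at room temperature, luminescence gave viability.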
# [9] = Quantitative highthroughput screen to assess conditional lethalithy of NOMO1 cells grown in Human Plasma-Like Medium with dialyzed fetal bovine serum (HPLM+ds) (AID 1963878)
# Summary of the method: as §1
# [10] = Quantitative highthroughput screen to assess conditional lethalithy of P12 Ichikawa cells grown in RPMI1640 with dialyzed fetal bovine serum (RPMI+ds) (AID 1963880); details: Potency: P12-Ichikawa viability; also: nearly all actives have a fitted effect of over 35% in size; also: potency is read from the fitted curve at half-maximal effect;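 as to Viability: 100% = DMSO wells and 0% = empty wells on each plate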
# Summary of the method: as §1
# [11] = Quantitative highthroughput screen to assess conditional lethalithy of P12 Ichikawa cells grown in RPMI1640 with untreated serum (RPMI+s) (AID 1963881); details: Potency: viability
# Summary of the method: as §1
# [12] = Quantitative highthroughput screen to assess conditional lethalithy of SEM cells grown in RPMI1640 with dialyzed fetal bovine serum (RPMI+ds) (AID 1963884)
# Summary of the method: as §1
compound,measurement,setting,value
C#C[C@]1(O)C=C[C@H]2[C@@H]3CCC4=CC(=O)CC[C@@H]4[C@H]3CC[C@@]21CC,Potency,[1],inactive
same,activity (max response),[2],-4.27% and 2.85%
COc1nn(CSP(=S)(OC)OC)c(=O)s1,Potency,[1],38.6 µM (active)
same,Potency,[2],31.6 µM (active)
same,Potency,[3],25.1 µM (active)
O=C(Oc1ccc([N+](=O)[O-])cc1)N1CCC(C(O)(c2ccc3c(c2)OCO3)c2ccc3c(c2)OCO3)CC1,Potency,[1],inactive
same,Potency,[4],inactive
same,Potency,[5],14.8 µM (active)
same,Potency,[6],inactive
same,Potency,[3],inactive
OCCCBr,Potency,[1],inactive
same,activity (max response),[2],0.205%
CCNC(=O)C[C@@H]1N=C(c2ccc(Cl)cc2)c2cc(OC)ccc2-n2c(C)nnc21,Potency,[1],411 nM (active) and 417 nM (active)
same,Potency,[4],9.35 µM (active)
same,activity (max response),[2],-15.2%
same,Potency,[3],inactive
Cc1c(N)nc([C@H](CC(N)=O)NC[C@@H](N)C(N)=O)nc1C(=O)N[C@H](C(=O)N[C@@H](C)[C@H](O)[C@@H](C)C(=O)N[C@@H](C(=O)NCCc1nc(-c2nc(C(=O)NCCC[S+](C)C)cs2)cs1)[C@@H](C)O)C(O[C@H]1O[C@H](CO)[C@H](O)[C@@H](O)[C@H]1O[C@H]1O[C@H](CO)[C@@H](O)[C@H](OC(N)=O)[C@@H]1O)c1cnc[nH]1 (some centres undefined),Potency,[1],inactive
same,activity (max response),[2],-30.2%
same,Potency,[3],inactive
CN(C)[C@@H]1C(=O)C(C(N)=O)=C(O)[C@@]2(O)C(=O)C3=C(O)c4c(O)cccc4[C@@](C)(O)[C@H]3[C@H](O)[C@@H]12,Potency,[1],inactive
same,Potency,[7],inactive
same,activity (max response),[2],4.8%
O=C(NCCCNc1nc(Nc2ccc(N3CCOCC3)cc2)ncc1C1CC1)C1CCC1,Potency,[1],0.118 µM (active)
same,Potency,[8],166 nM (active)
same,Potency,[3],inactive
O=C(O)COc1nc(Cl)c(Cl)cc1Cl,Potency,[1],inactive
same,activity (max response),[2],12.3%
CC[C@H]1C[C@H]2[C@@H]3CCC4=CC(=O)CC[C@@H]4[C@H]3CC[C@]2(C)[C@H]1O,Potency,[1],18.8 µM (active)
same,activity (max response),[2],-16.6%
CO[C@H]1CCC(O[C@H]2C[C@H]([C@]3(C)CC[C@]4(C[C@H](O)[C@@H](C)[C@@H]([C@@H](C)/C=C(\C)C(=O)[C@H](C)C[C@H](C)C(=O)O)O4)O3)O[C@]3(O[C@@H]([C@H]4O[C@@](O)(CO)[C@H](C)C[C@@H]4C)C[C@@H]3C)[C@@H]2C)O[C@@H]1C (some centres undefined),Potency,[1],0.166 µM (active)
same,Potency,[8],209 nM (active)
same,Potency,[3],1.12 µM (active)
NC(=O)CS(=O)C(c1ccccc1)c1ccccc1 (centres undefined),Potency,[1],inactive
same,activity (max response),[2],12.6%
same,Potency,[3],inactive
C[N+]1(CCC(C(N)=O)(c2ccccc2)c2ccccc2)CCCCC1,Potency,[1],inactive
same,activity (max response),[2],8.34%
same,Potency,[3],inactive
C[C@]12CCC(=O)C=C1CC[C@@H]1[C@@H]2CC[C@]2(C)C(=O)CC[C@@H]12,Potency,[1],inactive
same,activity (max response),[2],-7.18%
same,Potency,[3],inactive
CCCCCCCCCC(CC)c1ccc(S(=O)(=O)O)cc1 (centres undefined),Potency,[1],7.7 µM (active)
same,Potency,[2],31.6 µM (active)
same,Potency,[3],25.1 µM (active)
C[C@](O)(COc1ccc(C#N)cc1)C(=O)Nc1ccc(C#N)c(C(F)(F)F)c1,Potency,[1],18.6 µM (active)
same,Potency,[4],inactive
same,Potency,[9],inactive
same,Potency,[5],inactive
same,Potency,[10],inactive
same,Potency,[11],inactive
same,Potency,[3],17.8 µM (active)
N[C@@H](Cc1ccc(Oc2cc(I)c(O)c(I)c2)c(I)c1)C(=O)O,Potency,[1],inactive
same,activity (max response),[2],2.16%
CCOP(=S)(OCC)O/N=C(\C#N)c1ccccc1,Potency,[1],inactive
same,activity (max response),[2],0.816%
same,Potency,[3],inactive
CCCC[N+]1(C)[C@@H]2CC(OC(=O)[C@H](CO)c3ccccc3)C[C@H]1[C@@H]1O[C@@H]12 (some centres undefined),Potency,[1],inactive
same,activity (max response),[2],15.3%
same,Potency,[3],inactive
O=C(O)CNC(=O)c1c(O)c2ccccc2n(Cc2ccccc2)c1=O,Potency,[1],inactive
same,Potency,[4],inactive
same,Potency,[9],inactive
same,Potency,[12],inactive
same,activity (max response),[2],3.51%
COP(=S)(OC)Oc1ccc(S(N)(=O)=O)cc1,Potency,[1],inactive
same,activity (max response),[2],5.57%
same,Potency,[3],inactive
CC(=O)Nc1ccc(OC[C@](C)(O)C(=O)Nc2ccc([N+](=O)[O-])c(C(F)(F)F)c2)cc1,Potency,[1],16.6 µM (active)
same,Potency,[4],inactive
same,Potency,[7],inactive
same,activity (max response),[2],0.634%
same,Potency,[3],inactive
O=C(O)CNC(=O)C1C(=O)N(C2CCCCC2)C(=O)N(C2CCCCC2)C1=O,Potency,[1],inactive
same,activity (max response),[2],-10.4%
same,Potency,[3],inactive
O=C(N[C@@H](COc1ccc2[nH]c(=O)[nH]c2c1)c1ccccc1)c1cccn(Cc2ccc(F)c(F)c2)c1=O,Potency,[1],11.6 µM (active)
same,Potency,[5],5.26 µM (active)
Oc1ccc2c3c1O[C@H]1[C@@H](O)C=C[C@H]4[C@@H](C2)NCC[C@@]341,Potency,[1],inactive
same,activity (max response),[2],-14.8%
same,Potency,[3],inactive
C=C(C)[C@H]1Cc2c(ccc3c2O[C@@H]2COc4cc(OC)c(OC)cc4[C@@H]2C3=O)O1,Potency,[1],0.0376 µM (active)
same,Potency,[5],3.72 µM (active)
same,Potency,[10],4.69 µM (active)
same,Potency,[7],5.26 µM (active)
same,Potency,[2],0.0116 µM (active)
same,Potency,[3],0.103 µM (active)
CC(C)(C)OC(=O)c1ncn2c1[C@@H]1CCCN1C(=O)c1c(Br)cccc1-2,Potency,[1],inactive
same,activity (max response),[2],2.94%
same,Potency,[3],inactive
